# The panel holds about 83,000 compounds, 20% with a hit somewhere; the sample as a whole holds those more often.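 Results are percent growth after 48 hours of single-concentration exposure. 100 means growth as in untreated cells, lower positive values show inhibition; negative values down to -100 show cell death.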 Unmarked numbers belong to inactive results. Active and inactive are the calls of the source. The calls were made as follows: active = growth percent below 10; inactive = the rest.
# Tested on: RXF 393 renal
# Test: NCI-60 one-dose screen, 48 h (100 = growth as untreated, 0 = no growth, -100 = all killed)
# Settings: 10 µM unless noted
row,SMILES,growth
1,COCc1c(-c2ccc(NC(=O)Nc3cc(C(F)(F)F)ccc3F)c(F)c2)c2c(N)ncnn2c1CN1CCOCC1,-88.4% (active)
2,COC(=O)[C@@H](NC(=O)[C@@H](OC)[C@@H]1Cc2cc3cc(OC4CC(OC5CC(O)C(O)C(C)O5)C(O)C(C)O4)c(C)c(O)c3c(O)c2C(=O)[C@H]1OC1CC(OC2CC(OC3CC(C)(O)C(O)C(C)O3)C(O)C(C)O2)C(O)C(C)O1)C(C)C (stereo partly specified),-68% (active)
3,Cc1ccc(Nc2nccc(N(C)c3ccc4c(C)n(C)nc4c3)n2)cc1S(N)(=O)=O,-37.5% (active)
4,CCN(CCO)CCCOc1ccc2c(Nc3cc(CC(=O)Nc4cccc(F)c4)[nH]n3)ncnc2c1,86.1%
5,COc1ccc(Cc2cc(-c3ccccc3C)n[nH]c2=O)cc1,99.2%
6,Clc1ccc(C(Cn2ccnc2)OCc2ccsc2Cl)c(Cl)c1 (stereo unspecified),27.8%
7,COc1ccc(/C(C)=C(\c2ccc(Cl)cc2)c2ccc(OCCN3CCCCCC3)cc2)cc1,69.5%
8,CCCCCc1ccc(C)cc1OC(=O)CCl,103%
9,COc1ccc(-c2ccc3ncc4c(c3c2)n(-c2ccc(N3CCNCC3)c(C(F)(F)F)c2)c(=O)n4C)cn1,-83.2% (active)
10,COc1cc(OC)c(/C=C/S(=O)(=O)Cc2ccc(OC)c(NCC(=O)O)c2)c(OC)c1,36.9%
11,COC1CCC(N2C(=O)CNc3ncc(-c4ccc(C(C)(C)O)nc4)nc32)CC1 (stereo unspecified),-28.5% (active)
12,C[C@@H](Oc1cc(-n2cnc3ccc(CN4CCN(C)CC4)cc32)sc1C(N)=O)c1ccccc1C(F)(F)F,16.5%
13,CN(c1ncccc1CNc1nc(Nc2ccc3c(c2)CC(=O)N3)ncc1C(F)(F)F)S(C)(=O)=O,-43.3% (active)
14,COc1cc2nccc(Oc3ccc(NC(=O)Nc4cc(C)on4)c(Cl)c3)c2cc1OC,-28.9% (active)
15,COc1cccc(Nc2ncnn3ccc(CN4CC[C@@H](N)[C@H](O)C4)c23)c1,-41.4% (active)
16,Cc1nc2cc(-c3nn(C(C)C)c4ncnc(N)c34)ccc2o1,-54.3% (active)
17,C[C@@H](N)c1ccc(C(=O)Nc2ccnc3[nH]ccc23)cc1,-18% (active)
18,NC(=O)c1c(OCc2c(F)cc(Br)cc2F)nsc1NC(=O)NCCCCN1CCCC1,-81.9% (active)
19,CC(=O)OC(C(=O)c1ccccc1)c1ccccc1 (stereo unspecified),103%

row,SMILES,growth
1,O=C1NC(=O)[C@@H](c2cn3c4c(cccc24)CCC3)[C@@H]1c1c[nH]c2ccccc12,6.54% (active)
2,CCN(CC)c1cc2oc3cc(N)cc(=N)c-3nc2cc1C,86.2%
3,CC(=O)C1CC(C)CCC1C(C)C (stereo unspecified),107%
4,CCN1CCN(Cc2ccc(-c3cc4c(N[C@H](C)c5ccccc5)ncnc4[nH]3)cc2)CC1,26.4%
5,O=c1[nH]c([C@@H]2CCCN2)nc2c1oc1ccc(Cl)cc12,72.4%
6,C=CC(=O)Nc1cccc(Oc2nc(Nc3ccc(N4CCN(C)CC4)cc3)nc3ccsc23)c1,-83.9% (active)
7,CCS(=O)(=O)N1CCN(c2ccc(Nc3ncc(C(N)=O)c(NC4CC4)n3)cc2)CC1,25.8%
8,O=C(COc1ccc(/C=C2\Cc3ccc(Cl)cc3C2=O)cc1)Nc1nccs1,98.2%
9,CC(C)(C)c1cnc(CSc2cnc(NC(=O)C3CCNCC3)s2)o1,-51.5% (active)
10,CS(=O)(=O)CCNCc1ccc(-c2ccc3ncnc(Nc4ccc(OCc5cccc(F)c5)c(Cl)c4)c3c2)o1,-73.9% (active)
11,Cc1cc(O)cc(-c2c(-c3ccnc(-c4cccnc4)c3)cnn2C)c1,54.4%
12,CN1CCN(c2nc(C3=C(c4c[nH]c5ccccc45)C(=O)NC3=O)c3ccccc3n2)CC1,120%
13,CC(=O)NCC(=O)N1[C@@H]2CC[C@H]1c1ccc(Nc3ncc(C(F)(F)F)c(NC4CCC4)n3)cc12,-12.8% [2.5 µM] (active)
14,Cc1cc([C@@H](C)Nc2ccccc2C(=O)O)c2nc(N3CCOCC3)cc(=O)n2c1,-21.1% (active)
15,Cc1cc(Oc2ccccc2)ccc1Nc1ncnc2ccc(-c3cnc(Cl)c(NS(C)(=O)=O)c3)cc12,-31.6% (active)
16,CCN(CC)CCNC(=O)c1c(C)[nH]c(/C=C2\C(=O)Nc3ccc(F)cc32)c1C,-71.4% (active)
17,O=C(Nc1cnn2ccc(N3CCC[C@@H]3c3cc(F)ccc3F)nc12)N1CC[C@H](O)C1,80.7%
18,COc1ccc(F)c(F)c1C(=O)c1cnc(NC2CCN(S(C)(=O)=O)CC2)nc1N,-62% (active)
19,CN1C/C=C\CCOc2cccc(c2)-c2ccnc(n2)Nc2cccc(c2)C1,-86.1% (active)

# Tested on: SF-268 CNS
# Test: as above
# Settings: 10 µM unless noted
row,SMILES,growth
1,COCc1c(-c2ccc(NC(=O)Nc3cc(C(F)(F)F)ccc3F)c(F)c2)c2c(N)ncnn2c1CN1CCOCC1,-14.5% (active)
2,COC(=O)[C@@H](NC(=O)[C@@H](OC)[C@@H]1Cc2cc3cc(OC4CC(OC5CC(O)C(O)C(C)O5)C(O)C(C)O4)c(C)c(O)c3c(O)c2C(=O)[C@H]1OC1CC(OC2CC(OC3CC(C)(O)C(O)C(C)O3)C(O)C(C)O2)C(O)C(C)O1)C(C)C (stereo partly specified),6.33% (active)
3,Cc1ccc(Nc2nccc(N(C)c3ccc4c(C)n(C)nc4c3)n2)cc1S(N)(=O)=O,45.4%
4,CCN(CCO)CCCOc1ccc2c(Nc3cc(CC(=O)Nc4cccc(F)c4)[nH]n3)ncnc2c1,56.2%
5,COc1ccc(Cc2cc(-c3ccccc3C)n[nH]c2=O)cc1,85%
6,Clc1ccc(C(Cn2ccnc2)OCc2ccsc2Cl)c(Cl)c1 (stereo unspecified),67.5%
7,COc1ccc(/C(C)=C(\c2ccc(Cl)cc2)c2ccc(OCCN3CCCCCC3)cc2)cc1,72.3%
8,CCCCCc1ccc(C)cc1OC(=O)CCl,105%
9,COc1ccc(-c2ccc3ncc4c(c3c2)n(-c2ccc(N3CCNCC3)c(C(F)(F)F)c2)c(=O)n4C)cn1,-76.3% (active)
10,COc1cc(OC)c(/C=C/S(=O)(=O)Cc2ccc(OC)c(NCC(=O)O)c2)c(OC)c1,30.3%
11,COC1CCC(N2C(=O)CNc3ncc(-c4ccc(C(C)(C)O)nc4)nc32)CC1 (stereo unspecified),18.5%
12,C[C@@H](Oc1cc(-n2cnc3ccc(CN4CCN(C)CC4)cc32)sc1C(N)=O)c1ccccc1C(F)(F)F,31.6%
13,CN(c1ncccc1CNc1nc(Nc2ccc3c(c2)CC(=O)N3)ncc1C(F)(F)F)S(C)(=O)=O,2.36% (active)
14,COc1cc2nccc(Oc3ccc(NC(=O)Nc4cc(C)on4)c(Cl)c3)c2cc1OC,21.7%
15,COc1cccc(Nc2ncnn3ccc(CN4CC[C@@H](N)[C@H](O)C4)c23)c1,45.1%
16,Cc1nc2cc(-c3nn(C(C)C)c4ncnc(N)c34)ccc2o1,4.35% (active)
17,C[C@@H](N)c1ccc(C(=O)Nc2ccnc3[nH]ccc23)cc1,50.6%
18,NC(=O)c1c(OCc2c(F)cc(Br)cc2F)nsc1NC(=O)NCCCCN1CCCC1,11.7%
19,CC(=O)OC(C(=O)c1ccccc1)c1ccccc1 (stereo unspecified),107%

row,SMILES,growth
1,O=C1NC(=O)[C@@H](c2cn3c4c(cccc24)CCC3)[C@@H]1c1c[nH]c2ccccc12,34.2%
2,CCN(CC)c1cc2oc3cc(N)cc(=N)c-3nc2cc1C,64.5%
3,CC(=O)C1CC(C)CCC1C(C)C (stereo unspecified),105%
4,CCN1CCN(Cc2ccc(-c3cc4c(N[C@H](C)c5ccccc5)ncnc4[nH]3)cc2)CC1,52%
5,O=c1[nH]c([C@@H]2CCCN2)nc2c1oc1ccc(Cl)cc12,65.2%
6,C=CC(=O)Nc1cccc(Oc2nc(Nc3ccc(N4CCN(C)CC4)cc3)nc3ccsc23)c1,3.11% (active)
7,CCS(=O)(=O)N1CCN(c2ccc(Nc3ncc(C(N)=O)c(NC4CC4)n3)cc2)CC1,75.5%
8,O=C(COc1ccc(/C=C2\Cc3ccc(Cl)cc3C2=O)cc1)Nc1nccs1,114%
9,CC(C)(C)c1cnc(CSc2cnc(NC(=O)C3CCNCC3)s2)o1,12%
10,CS(=O)(=O)CCNCc1ccc(-c2ccc3ncnc(Nc4ccc(OCc5cccc(F)c5)c(Cl)c4)c3c2)o1,8.76% (active)
11,Cc1cc(O)cc(-c2c(-c3ccnc(-c4cccnc4)c3)cnn2C)c1,72.8%
12,CN1CCN(c2nc(C3=C(c4c[nH]c5ccccc45)C(=O)NC3=O)c3ccccc3n2)CC1,95.1%
13,CC(=O)NCC(=O)N1[C@@H]2CC[C@H]1c1ccc(Nc3ncc(C(F)(F)F)c(NC4CCC4)n3)cc12,38.6% [2.5 µM]
14,Cc1cc([C@@H](C)Nc2ccccc2C(=O)O)c2nc(N3CCOCC3)cc(=O)n2c1,47.6%
15,Cc1cc(Oc2ccccc2)ccc1Nc1ncnc2ccc(-c3cnc(Cl)c(NS(C)(=O)=O)c3)cc12,35.4%
16,CCN(CC)CCNC(=O)c1c(C)[nH]c(/C=C2\C(=O)Nc3ccc(F)cc32)c1C,39.6%
17,O=C(Nc1cnn2ccc(N3CCC[C@@H]3c3cc(F)ccc3F)nc12)N1CC[C@H](O)C1,91%
18,COc1ccc(F)c(F)c1C(=O)c1cnc(NC2CCN(S(C)(=O)=O)CC2)nc1N,6.42% (active)
19,CN1C/C=C\CCOc2cccc(c2)-c2ccnc(n2)Nc2cccc(c2)C1,-50.8% (active)
